Consider 40 compounds from PubChem BioAssay (Tox21).

Each structure is given as a SMILES string. Inconclusive results are not listed. A call without a number means that no potency is given here. The source made the active and inactive calls. The call rests on the fitted dose curve.

The assay in a line: qHTS assay for small molecule agonists of the antioxidant response element (ARE) signaling pathway - cell viability counter screen (AID 743203). Further: nearly all actives have a fitted effect of over 55% in size. The note with it: ARE-bla HepG2 viability, CellTiter-Glo luminescence, 16 h; series mostly up to 73.3 µM. The source says: National Center for Advancing Translational Sciences [NCATS]
NIH Chemical Genomics Center [NCGC]
U.S. Environmental Protection Agency [EPA]
National Institutes of Environmental Health Sciences [NIEHS]
National Toxicology Program [NTP]
U.S. Food and Drug Administration [FDA]
Oxidative stress has been implicated in the pathogenesis of a variety of diseases ranging from cancer to neurodegeneration. The antioxidant response element (ARE) signaling pathway plays an important role in the amelioration of oxidative stress. The CellSensor ARE-bla HepG2 cell line (Invitrogen) can be used for analyzing the Nrf2/antioxidant response signaling pathway. Nrf2 (NF-E2-related factor 2) and Nrf1 are transcription factors that bind to AREs and activate these genes. The CellSensor ARE-bla Hep G2 cell line contains a beta-lactamase reporter gene under control of the Antioxidant Response Element (ARE) stably integrated into HepG2 cells. The activation of the report gene under culture conditions can be detected by fluorescence intensity. This cell line has been used to screen the Tox21 10K compound library to identify agonists that induce oxidative stress. The cytotoxicity of the Tox21 compound library against the ARE-bla cell line was tested in parallel by measuring the cell viability using CellTiter-Glo assay (Promega, Madison, WI) in the same wells.
Tox21 Assay Protocol Summary:
ARE-bla HepG2 cells were dispensed at 2,000 cells/5 ul/well in 1536-well white wall/solid bottom plates using a Multidrop Combi (ThermoFisher Scientific, Waltham, MA) dispenser. After the assay plates were incubated at 37C/5% CO2 for 5 hrs, 23 nL of compounds dissolved in DMSO, positive controls or DMSO only was transferred to the assay plate by a pintool work station (Kalypsys, San Diego, CA). The plates were incubated at 37C/5% CO2 for 16 hrs, followed by addition of 4 ul/well of CellTiter-Glo reagent into the assay plates using a Flying Reagent Dispenser (Aurora Discovery, San Diego, CA). After 30 min incubation at room temperature, the luminescence intensity in the assay plates was measured using a ViewLux (PerkinElmer, Shelton, CT) plate reader.
A general note: Quantitative high-throughput screening tests each substance at several concentrations.
As for `CCCCCCCCNC`, the Potency entry is “inactive”.
Under `c1ccc(-c2ccc(-c3ccccc3)cc2)cc1` stands “inactive”; under `CC(CC(C#N)(c1ccccc1)C(C)C)N(C)C` (stereo not given), “inactive”; under `O=C(OC1C[C@H]2CC[C@@H](C1)[N+]21CCCC1)C(O)(c1ccccc1)c1ccccc1` (stereo not given in full), “inactive”.
Under `CCn1nc(Cc2ccccc2)cc1C1CCN(C[C@H]2C[C@H](N(C)[C@@H](C(=O)O)C(C)C)C[C@@H]2c2cccc(F)c2)CC1` stands “inactive”; under `CS(C)=O`, “inactive”; under `CCC(=O)O[C@@H]1C[C@H]2CC[C@]1(C)C2(C)C`, “inactive”.
Then `CCCc1nc(C)c2c(=O)[nH]c(-c3cc(S(=O)(=O)N4CCN(CC)CC4)ccc3OCC)nn12`, with “inactive”; and `CC(=O)Nc1cccc(N)c1`, with “inactive”.
For the compound `Cc1cc(N)n(-c2ccccc2)n1`, the Potency entry was “inactive”.
On to `CC(=O)S[C@H](C(=O)N[C@H]1Cc2ccccc2[C@H]2CCC[C@@H](C(=O)O)N2C1=O)C(C)C`, for which the Potency result is “inactive”.
Then `O=C(O)c1cccc(C(=O)O)c1C(=O)O`, with “inactive”.
Then `CCC(=O)O[C@]1(C(=O)COC)[C@@H](C)C[C@H]2[C@@H]3CCC4=CC(=O)C=C[C@]4(C)C3(F)[C@@H](O)C[C@@]21C` (stereo not given in full), with “inactive”; and `CCCC(=O)OCCC(C)C`, with “inactive”.
Under `C[C@H]1C[C@H]2[C@@H]3CCC4=CC(=O)C=C[C@]4(C)[C@@]3(F)[C@@H](O)C[C@]2(C)[C@@]1(O)C(=O)COP(=O)(O)O` stands “inactive”; under `CC(C)CCCCCCCOC(=O)c1ccc(C(=O)OCCCCCCCC(C)C)c(C(=O)OCCCCCCCC(C)C)c1`, “inactive”; under `C/C(=C(\CCO)SS/C(CCO)=C(\C)N(C=O)Cc1cnc(C)nc1N)N(C=O)Cc1cnc(C)nc1N`, “inactive”.
Regarding `O=C(O)c1c2ccccc2cc2ccccc12`, the Potency entry is “inactive”.
Under `CC1(C)[C@@H]2CC[C@]3(C2)[C@@H]1C(=O)CCC3(C)C` stands “inactive”.
Under `O=C(OCCN1CCOCC1)c1cccnc1Nc1cccc(C(F)(F)F)c1` stands “inactive”.
Under `NC(=O)c1cc[n+](CC2=C(C(=O)[O-])N3C(=O)[C@@H](NC(=O)Cc4cccs4)[C@H]3SC2)cc1` stands “inactive”; under `CC(C(=O)O)c1ccc2c(c1)Cc1cccnc1O2` (stereo not given), “inactive”.
As for `O=C(OCCCCCOC(=O)c1ccccc1)c1ccccc1`, the Potency entry is “inactive”.
Under `Cc1ccc(Cl)c(OCC(O)CNC(C)(C)C)c1` (stereo not given) stands “inactive”; under `O=C(O)c1ccccc1-n1cc(C(=O)O)c(=O)c2cc(Nc3c(F)cc(F)cc3Cl)c(Cl)cc21`, “inactive”.
Then `CCCCCCC/C=C/C=O`, with “inactive”.
Then `O=C(O)c1ccccc1[N+](=O)[O-]`, with “inactive”.
`Nc1ccc(C(=O)Oc2ccccc2)c(O)c1`: the Potency entry was “inactive”.
Under `FC1(F)C(F)(F)C(F)(F)C2(F)C(F)(C1(F)F)C(F)(F)C(F)(F)C1(F)C(F)(F)C(F)(F)C(F)(F)C(F)(F)C12F` (stereo not given) stands “inactive”; under `CCC(C)CCCC(C)(C)O` (stereo not given), “inactive”; under `CCOc1ccc(NC(C)=O)cc1N`, “inactive”.
Take `CC/C=C/CCO`: the Potency result was “inactive”.
Under `O=C(O)c1cc(C(=O)O)cc([N+](=O)[O-])c1` stands “inactive”; under `CC(CCl)OC(C)CCl` (stereo not given), “inactive”; under `CCCCCCCCCCCCN1CCOCC1`, “inactive”.
In the case of `CCCCCCCCCCCC(=O)OCC`, the Potency entry is “inactive”.
Then `CCCCCC1CCC(=O)O1` (stereo not given), with “inactive”; and `O=c1[nH]nc(-c2ccc([N+](=O)[O-])o2)o1`, with “inactive”; and `CCc1cnc(C(=O)O)c(C(=O)O)c1`, with “inactive”.
Then `O=C(O)c1cc(C(=O)O)c(C(=O)O)cc1C(=O)O`, with “inactive”.
